# Assay results taken from PubChem BioAssay AID1159580 (chemical genetic matrix, 2015).
# The whole screen tested about 5,500 compounds, of which about 2,000 (36%) were called active. Inconclusive results (about 18%) are left out. This is one part of the list. Unmarked numbers belong to inactive results. Rule as the data show it: active = normalized growth mostly below about 0.91 (no sharp cut-off); inconclusive = no clear call, values can overlap the other calls; inactive = mostly above about 0.92.
# Assay: chemical genetic growth profiling, strain panel (AID 1159580);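 also: tested at 20 µM; growth read once vehicle control cultures reached saturation at 30 °C; 1 = growth at the plate median or of vehicle wells; lower values mean less growth of the strain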
# Details: growth OD
smiles,measurement,setting,value
CCc1nc(N)nc(N)c1-c1ccc(Cl)cc1,normalized growth,"S. cerevisiae deletion strains, locus YJR075W, strain HOC1, hits give low values",0.978
same,normalized growth,"S. cerevisiae deletion strains, locus YKL009W, strain mrt4, hits give low values",1.01
same,normalized growth,"S. cerevisiae deletion strains, locus YKL068W, hits give low values",1
same,normalized growth,"S. cerevisiae deletion strains, locus YKL085W, strain MDH1 (second series), hits give low values",1
same,normalized growth,"S. cerevisiae deletion strains, locus YKL085W, strain MDH1, hits give low values",1
same,normalized growth,"S. cerevisiae deletion strains, locus YKL160W, strain elf1, hits give low values",0.948
same,normalized growth,"S. cerevisiae deletion strains, locus YKL190W, strain CNB1, hits give low values",1.01
same,normalized growth,"S. cerevisiae deletion strains, locus YKR001C, strain vps1, hits give low values",0.985
same,normalized growth,"S. cerevisiae deletion strains, locus YKR026C, strain gcn3, hits give low values",1.2 [resistant] (active)
same,normalized growth,"S. cerevisiae deletion strains, locus YKR091W, strain srl3, hits give low values",0.977
same,normalized growth,"S. cerevisiae deletion strains, locus YLL001W, strain dnm1, hits give low values",0.942
same,normalized growth,"S. cerevisiae deletion strains, locus YLL026W, hits give low values",0.992
same,normalized growth,"S. cerevisiae deletion strains, locus YLL041C, strain sdh2, hits give low values",0.972
same,normalized growth,"S. cerevisiae deletion strains, locus YLR027C, strain aat2, hits give low values",0.984
same,normalized growth,"S. cerevisiae deletion strains, locus YLR039C, strain RIC1, hits give low values",1.09
same,normalized growth,"S. cerevisiae deletion strains, locus YLR058C, strain SHM2, hits give low values",1.01
same,normalized growth,"S. cerevisiae deletion strains, locus YLR102C, strain apc9, hits give low values",1
same,normalized growth,"S. cerevisiae deletion strains, locus YLR113W, strain HOG1, hits give low values",1.04
same,normalized growth,"S. cerevisiae deletion strains, locus YLR221C, strain rsa3, hits give low values",1
same,normalized growth,"S. cerevisiae deletion strains, locus YLR258W, strain gsy2, hits give low values",0.98
same,normalized growth,"S. cerevisiae deletion strains, locus YLR262C, strain YPT6 (second series), hits give low values",0.958
same,normalized growth,"S. cerevisiae deletion strains, locus YLR262C, strain YPT6, hits give low values",1.15
same,normalized growth,"S. cerevisiae deletion strains, locus YLR268W, strain sec22, hits give low values",0.968
same,normalized growth,"S. cerevisiae deletion strains, locus YLR320W, strain mms22, hits give low values",0.99
same,normalized growth,"S. cerevisiae deletion strains, locus YLR330W, strain CHS5, hits give low values",1.01
same,normalized growth,"S. cerevisiae deletion strains, locus YLR342W, strain FKS1 (second series), hits give low values",0.952
same,normalized growth,"S. cerevisiae deletion strains, locus YLR342W, strain FKS1, hits give low values",0.989
same,normalized growth,"S. cerevisiae deletion strains, locus YLR357W, strain rsc2, hits give low values",0.96
same,normalized growth,"S. cerevisiae deletion strains, locus YLR370C, strain arc18, hits give low values",0.972
same,normalized growth,"S. cerevisiae deletion strains, locus YLR371W, strain rom2, hits give low values",1.01
same,normalized growth,"S. cerevisiae deletion strains, locus YLR384C, strain iki3, hits give low values",0.964
same,normalized growth,"S. cerevisiae deletion strains, locus YLR418C, strain cdc73, hits give low values",0.939
same,normalized growth,"S. cerevisiae deletion strains, locus YML016C, strain PPZ1, hits give low values",0.999
same,normalized growth,"S. cerevisiae deletion strains, locus YML032C, strain rad52, hits give low values",0.952
same,normalized growth,"S. cerevisiae deletion strains, locus YML120C, strain ndi1, hits give low values",0.963
same,normalized growth,"S. cerevisiae deletion strains, locus YML124C, strain tub3, hits give low values",1
same,normalized growth,"S. cerevisiae deletion strains, locus YMR058W, strain fet3, hits give low values",0.988
same,normalized growth,"S. cerevisiae deletion strains, locus YMR078C, strain ctf18, hits give low values",0.998
same,normalized growth,"S. cerevisiae deletion strains, locus YMR125W, strain sto1, hits give low values",0.932
same,normalized growth,"S. cerevisiae deletion strains, locus YMR129W, hits give low values",0.976
same,normalized growth,"S. cerevisiae deletion strains, locus YMR205C, strain PFK2, hits give low values",0.956
same,normalized growth,"S. cerevisiae deletion strains, locus YMR223W, strain ubp8, hits give low values",0.996
same,normalized growth,"S. cerevisiae deletion strains, locus YMR231W, strain pep5, hits give low values",0.974
same,normalized growth,"S. cerevisiae deletion strains, locus YMR263W, strain SAP30, hits give low values",1.01
same,normalized growth,"S. cerevisiae deletion strains, locus YMR307W, strain GAS1, hits give low values",0.916
same,normalized growth,"S. cerevisiae deletion strains, locus YNL067W, strain RPL9B, hits give low values",0.999
same,normalized growth,"S. cerevisiae deletion strains, locus YNL071W, strain lat1, hits give low values",0.976
same,normalized growth,"S. cerevisiae deletion strains, locus YNL128W, strain TEP1, hits give low values",1.02
same,normalized growth,"S. cerevisiae deletion strains, locus YNL153C, strain GIM3, hits give low values",1.01
same,normalized growth,"S. cerevisiae deletion strains, locus YNL183C, strain NPR1, hits give low values",0.998
same,normalized growth,"S. cerevisiae deletion strains, locus YNL209W, strain ssb2, hits give low values",0.979
same,normalized growth,"S. cerevisiae deletion strains, locus YNL233W, strain BNI4, hits give low values",0.991
same,normalized growth,"S. cerevisiae deletion strains, locus YNL248C, strain rpa49, hits give low values",0.966
same,normalized growth,"S. cerevisiae deletion strains, locus YNL250W, strain rad50, hits give low values",1
same,normalized growth,"S. cerevisiae deletion strains, locus YNL271C, strain bni1, hits give low values",0.998
same,normalized growth,"S. cerevisiae deletion strains, locus YNL298W, strain CLA4, hits give low values",1
same,normalized growth,"S. cerevisiae deletion strains, locus YNL307C, strain MCK1, hits give low values",0.972
same,normalized growth,"S. cerevisiae deletion strains, locus YNL322C, strain KRE1 (second series), hits give low values",0.975
same,normalized growth,"S. cerevisiae deletion strains, locus YNL322C, strain KRE1, hits give low values",0.967
same,normalized growth,"S. cerevisiae deletion strains, locus YNR049C, strain mso1, hits give low values",0.968
same,normalized growth,"S. cerevisiae deletion strains, locus YNR052C, strain pop2, hits give low values",0.931
same,normalized growth,"S. cerevisiae deletion strains, locus YOL006C, strain TOP1, hits give low values",1.03
same,normalized growth,"S. cerevisiae deletion strains, locus YOL012C, strain htz1",0.833
same,normalized growth,"S. cerevisiae deletion strains, locus YOL147C, strain pex11, hits give low values",0.995
same,normalized growth,"S. cerevisiae deletion strains, locus YOR001W, strain rrp6, hits give low values",0.938
same,normalized growth,"S. cerevisiae deletion strains, locus YOR061W, strain CKA2, hits give low values",1.01
same,normalized growth,"S. cerevisiae deletion strains, locus YOR069W, strain VPS5, hits give low values",1
same,normalized growth,"S. cerevisiae deletion strains, locus YOR070C, strain gyp1, hits give low values",0.998
same,normalized growth,"S. cerevisiae deletion strains, locus YOR080W, strain dia2, hits give low values",0.951
same,normalized growth,"S. cerevisiae deletion strains, locus YOR083W, strain WHI5, hits give low values",0.936
same,normalized growth,"S. cerevisiae deletion strains, locus YOR106W, strain vam3, hits give low values",0.946
same,normalized growth,"S. cerevisiae deletion strains, locus YOR136W, strain idh2, hits give low values",1.01
same,normalized growth,"S. cerevisiae deletion strains, locus YOR144C, strain elg1, hits give low values",1.01
same,normalized growth,"S. cerevisiae deletion strains, locus YOR184W, strain ser1, hits give low values",0.979
same,normalized growth,"S. cerevisiae deletion strains, locus YOR231W, strain MKK1, hits give low values",1.02
same,normalized growth,"S. cerevisiae deletion strains, locus YOR265W, strain rbl2, hits give low values",0.976
same,normalized growth,"S. cerevisiae deletion strains, locus YOR270C, strain vph1, hits give low values",0.932
same,normalized growth,"S. cerevisiae deletion strains, locus YOR290C, strain snf2, hits give low values",0.896
same,normalized growth,"S. cerevisiae deletion strains, locus YOR316C, strain cot1, hits give low values",1
same,normalized growth,"S. cerevisiae deletion strains, locus YPL051W, strain arl3, hits give low values",0.981
same,normalized growth,"S. cerevisiae deletion strains, locus YPL055C, strain LGE1, hits give low values",1
same,normalized growth,"S. cerevisiae deletion strains, locus YPL078C, strain atp4, hits give low values",0.959
same,normalized growth,"S. cerevisiae deletion strains, locus YPL106C, strain sse1, hits give low values",0.956
same,normalized growth,"S. cerevisiae deletion strains, locus YPL240C, strain hsp82, hits give low values",0.98
same,normalized growth,"S. cerevisiae deletion strains, locus YPL241C, strain CIN2, hits give low values",1.01
same,normalized growth,"S. cerevisiae deletion strains, locus YPL256C, strain CLN2, hits give low values",1.09
same,normalized growth,"S. cerevisiae deletion strains, locus YPR119W, strain clb2, hits give low values",1
same,normalized growth,"S. cerevisiae deletion strains, locus YPR141C, strain kar3, hits give low values",1
same,normalized growth,"S. cerevisiae deletion strains, locus YPR163C, strain tif3, hits give low values",0.996
same,normalized growth,"S. cerevisiae deletion strains, locus YPR167C, strain met16, hits give low values",1.01
same,normalized growth,"S. cerevisiae deletion strains, strain wtn01, hits give low values",0.975
same,normalized growth,"S. cerevisiae strains, strain wild type, hits give low values",1
